# Rows were chosen to be rich in hits. Some 10% of all compounds tested hit in one or more screens of this group.
# G9a inh = qHTS Assay for Inhibitors of Histone Lysine Methyltransferase G9a. Histone-lysine N-methyltransferase EHMT2 (Homo sapiens), Q96KQ7. G9a H3K9 monomethylation, AlphaScreen, 2 h. Potency, µM (top dose mostly 102 µM), without a hit: at the top dose activity, negative = inhibition, hits mostly inhibitors. actives 8.8% (n = 350,000); also: potency is read from the fitted curve at half-maximal effect; % is scaled to controls: 0 for no effect and ±100 for the full control effect; nearly all actives have a fitted effect of over 75% in size
#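 Quantitative HTS format: methyltransferase activity on a biotin-tagged H3K9 peptide is measured by AlphaScreen, using a rabbit anti-monomethyl-H3K9 antibody with streptavidin donor and anti-IgG acceptor beads. Final levels are 20 nM enzyme, 500 nM peptide, 20 uM SAM; 2 h RT.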
# JMJD2A Tudor inh = qHTS Assay for Inhibitors of JMJD2A-Tudor Domain | AlphaScreen JMJD2A-Tudor / H3K4me3 peptide binding | actives 4.4% (n = 390,000) | Potency, µM (top dose mostly 114 µM), for the others: at the highest dose activity change, negative = inhibition, most hits filed as inhibitors | AID 504339, 2011 | Lysine-specific demethylase 4A (Homo sapiens), O75164; also: potency is read from the fitted curve at half-maximal effect; % is scaled to controls: 0 for no effect and ±100 for the full control effect; nearly all actives have a fitted effect of over 50% in size
# Six1-Eya2 blk = qHTS Assay for Inhibitors of the Six1/Eya2 Interaction; Homeobox protein SIX1 (Homo sapiens) + Protein phosphatase EYA2 (Homo sapiens), …; AlphaScreen GST-Six1/His-Eya2 binding, biochemical; hits give low values; activity change, % (no concentration beside the values); actives 0.56% (n = 360,000); AID 651725, 2012; in the data active = activity change below about -65%; inconclusive = mostly about -30% to -63%; also: % is scaled to controls: 0 for no effect and ±100 for the full control effect
#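 Compounds are tested against tagged Six1 and Eya2 proteins bridged by glutathione donor and nickel acceptor beads; after a one-hour incubation at 37 °C without light, AlphaScreen emission is recorded.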
# CtBP-E1A blk = qHTS Assay for Inhibitors of the CtBP/E1A Interaction; AlphaScreen GST-E1A/His-CtBP binding, 1536-well; hits give low values; CtBP / adenovirus E1A interaction (AlphaScreen); actives 0.49% (n = 340,000); activity change, % (concentration not given with the values); AID 651724, 2012; in the data active = activity change below about -65%; inconclusive = mostly about -30% to -63%; also: % is scaled to controls: 0 for no effect and ±100 for the full control effect
#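 Protein mix (5X: 125 nM each GST-E1A, His-CtBP) was incubated with pinned compound 2 h at 37 deg C in dark, in 50 mM Tris pH 8.0 buffer with 300 mM NaCl. Glutathione donor and nickel acceptor beads followed; AlphaScreen signal read after 1 h.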
# BAZ2B inh = qHTS Assay for Inhibitors of BAZ2B; AID 504333, 2011; Bromodomain adjacent to zinc finger domain protein 2B (Homo sapiens), Q9UIF8; Potency, µM (top dose mostly 114 µM), for inactives: top-dose activity change, negative = inhibition, hits mostly inhibitors; actives 4.4% (n = 360,000); AlphaScreen BAZ2B-H3K14Ac peptide displacement; also: potency is read from the fitted curve at half-maximal effect; % is scaled to controls: 0 for no effect and ±100 for the full control effect; nearly all actives have a fitted effect of over 60% in size
#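 Inhibition is scored as reduced AlphaScreen emission. The BAZ2B/b-H3(5-23)K14Ac complex (50 nM each) in PBS pH 7.4, 0.01% Tween-20 meets compound (up to 110 uM) for 30 min at RT before bead addition.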
# HP1b chromo inh = HTS for Inhibitors of HP1-beta Chromodomain Interactions with Methylated Histone Tails | Chromobox protein homolog 1 (Homo sapiens), P83916 | AlphaScreen HP1-beta / biotin-H3K9me3 peptide binding | Potency, µM (series often up to 114 µM), inactives show at the highest dose activity change, negative = inhibition, most hits filed as inhibitors | actives 0.56% (n = 390,000); also: potency is read from the fitted curve at half-maximal effect; nearly all actives have a fitted effect of over 70% in size
#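 HP1-beta protein (50 nM final) preincubated 30 min at room temperature with biotinylated H3(1-18)K9me3 peptide (50 nM) in PBS pH 7.4, 0.01% Tween-20, then compound added for 30 min. AlphaScreen streptavidin donor/nickel chelate acceptor beads (10 ug/mL final), 30 min dark, luminescence read.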
# The depositor's hits bear a star; ? = inconclusive; . = no result given; [ ] = another dose, or the depositor's remark. Unless noted, calls follow the shape of the dose curve; as a rule, active = well fitted inhibition curve with a large enough effect; inconclusive = small, poorly fitted or top-dose-only effect; inactive = no such curve, though single readings can be large or run the other way.
SMILES,G9a inh,JMJD2A Tudor inh,Six1-Eya2 blk,CtBP-E1A blk,BAZ2B inh,HP1b chromo inh
O=C(N/C=C/c1ccco1)OCc1ccccc1,50µM*,-31%,-14,0,?,35%
COc1ccc(CN(C)CC(=O)NC(=O)NCc2ccccc2)c(OC)c1,-3%,-17%,16,5,-2%,26%
CCCCCCCC(=O)OC(CN1CCCCC1)CN1CCCC1=O (stereo not drawn),11µM*,-3%,4,3,0%,9%
CC(c1ccc(F)cc1)n1cc(C(=O)NCc2ccccn2)nn1 (stereo not drawn),8%,-7%,2,.,-1%,60%
COc1ccc(N2CCN(C(=O)c3cn(Cc4ccccc4)nc3-c3cccnc3)CC2)cc1,8.9µM*,-31%,-6,-7,-36%,4%
COc1ccc(N2CCN(C(c3ccc(C)cc3)c3nnnn3C(C)(C)C)CC2)cc1 (stereo not drawn),.,50µM*,.,.,.,-19%
Cn1cc(S(=O)(=O)N2CCCCCC2)cc1C(=O)N1CCN(c2ccccc2F)CC1,4%[59 µM],-14%,.,.,-19%,17%[57 µM]
CC(=O)N1CCCc2cc(S(=O)(=O)N3CCCC3)ccc21,-5%,-9%,12,-1,6%,24%
COc1ccccc1-c1sc2ccccc2c1-c1ccc(OCCN2CCCCC2)cc1,.,35µM*,-27,?,.,?
Cc1nn(CC(=O)Nc2ccc3c(c2)OCO3)c(C)c1Cl,71µM*,2%,-11,.,-14%,45%
Cn1cc(/C=N/NC(N)=S)c2ccccc21,-12%[59 µM],-25%,-11,0,-32%,23%
CCOc1cc(/C=C2\SC(=S)N(C(C(=O)O)c3ccccc3)C2=O)ccc1O (stereo not drawn),45µM*,-22%[11.4 µM],-27,?,-20%,?
CC(NC(=O)c1ccccc1Cl)C(=O)NCc1cccs1 (stereo not drawn),-37%,-19%,5,5,20%,11%
O=C(NC1CCCCC1)C(c1ccncc1)N(Cc1ccc(F)cc1)C(=O)c1ccccn1 (stereo not drawn),?,-11%,1,.,6%,38%
COc1ccc(NCC(=O)n2c(C)c(C)c3ccccc32)cc1,10µM*,-33%,-13,-9,-9%,10%
O=C(/C=C/c1cccc(Br)c1)Nc1nn[nH]n1,-2%,?,-3,-3,3%,-3%
CC(SC1=NS(=O)(=O)c2ccccc21)C(=O)O (stereo not drawn),.,28µM*,.,.,.,?
CC(=O)N1CC(C)Oc2ccc(S(=O)(=O)NC(CC(=O)O)c3ccccc3C)cc21 (stereo not drawn),50µM*,-14%,3,4,-30%,34%
C=CCn1c(=N)n(CC(=O)c2ccc(Cl)cc2)c2ccccc21,-4%,0%,8,36,2%,44%
COc1ccc(-c2oc(NC(=O)CSc3ncn[nH]3)c(C#N)c2-c2ccc(OC)cc2)cc1,.,?,-4,4,?,-17%
O=C(CCN1C(=O)/C(=C\c2ccccc2F)SC1=S)Nc1ccc(C(=O)O)c(O)c1,79µM*,.,.,.,?,.
COc1ccc(C)cc1-n1c(=O)c2ccccc2c2ccccc2c1=O,18µM*,-7%,-20,-5,?,28%
Nc1c(C(=O)CSc2nccn2-c2cccc(F)c2)c(=O)[nH]c(=O)n1C1CC1,17%[12.7 µM],-15%,0,.,13%,34%

# Bioassay records from PubChem BioAssay.
